Measurements reported in the supplement of paper PMC10338343.
± gives the standard deviation.

Tested on: MILI (PIWIL2) piRISC loaded with L1MC piRNA (26 nt)
Assay: pre-steady-state target cleavage rate (min^-1); guide: L1MC piRNA 5'p-UAACUAAAUACUAUGCAAGCUGUAGG; MIWI and MILI are mouse PIWI proteins and EfPiwi is from a freshwater sponge; tags in brackets are library labels; higher = faster piRNA-guided slicing of the target
How it was run: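 The pre-steady-state cleavage rate was obtained by Cleave-'n-Seq with a burst-and-steady-state fit. A transcribed, DNA-blocked target RNA library (0.1 nM) was mixed with 1 nM active affinity-purified piRISC carrying one synthetic guide, with or without 500 nM GTSF1 partner protein, in HEPES–potassium acetate buffer at 33 °C for 0–8 or 0–960 min. Uncleaved targets were sequenced and normalised to depth and to weakly complementary targets, with three trials pooled and k3 capped at 0.0001 min^-1.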

[1] = auxiliary factor: 500 nM mouse GTSF1
[2] = auxiliary factor: none (no GTSF1)

Sequence | pre-steady-state target cleavage rate [1] | pre-steady-state target cleavage rate [2]
UCCUGGUACAGCUAGCAUACUAUUUAGUUA | 0.126 ± 0.026 | 0.00435 ± 0.0028
UCCUGGAUGUGCAUGCAAAGUAUUUAGUUA | 0.0175 ± 0.0048 | 0.00933 ± 0.0024
UCCUGGAUGUGCUUGCUUAGUUUUUAGUUA | 0.011 ± 0.0063 | 0.00656 ± 0.0028
UCCUGGAUGUGCUUGCAUUGUAUAUAGUUA | 0.0696 ± 0.012 | 0.00543 ± 0.0026
UCCUGGAUCAGCUUCGCAUAGUAUUUAGUUA | 0.309 ± 0.02 | 0.00591 ± 0.0024
UCCUGGAUGUCGAAGCAUAGUAUUUUAGUUA | 0.0433 ± 0.01 | 0.00324 ± 0.0028
